Assay outcomes as filed in PubChem BioAssay.
GAA850 FXN act = frataxin GAA850 promoter activation. HEK293 lucGAA850 FXN promoter luciferase reporter, 24 h; percent of 10 µM SAHA response. activation, % at 6 µM. hit rate 0.56% among 360,000. AID 540364;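 active = activation above the average of all compounds screened plus 3 SD, cutoff fixed separately per campaign, cut at about 7.5% in these data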
DAX1 inh-1 = blocks DAX1 repression of SF-1 activated StAR promoter; HEK293T StAR-luciferase reporter, SF-1/DAX-1 repression relief; inhibition, % at 6.8 µM; hit rate 1.1% among 370,000;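 active = inhibition above the mean over all tested compounds plus 3 SD, cut at about 3.6% in these data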;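 also: higher inhibition means more luminescence from relief of DAX-1 repression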
hgDAF-12 ag = agonists of H. glycines DAF-12 nuclear receptor. hit rate 1.8% among 370,000. HEK293 GAL4-hgDAF12 UAS-luciferase reporter, agonist luminescence; normalized to butyrate control. activation, % at 6.8 µM. AID 687014;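 active = activation above a cutoff set at the mean of all screened compounds plus 3 SD, cut at about 10% in these data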
ssDAF-12 act = activators of S. stercoralis DAF-12 nuclear receptor. HEK293 ssDAF-12/GRIP1 lit1-tk-luc reporter, luminescence; % of 3 µM dafachronic acid response. activation, % at 6.8 µM. hit rate 1% among 370,000;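 active = activation above the mean over all tested compounds plus 3 SD, cut at about 0.9% in these data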
DAX1 inh-2 = inhibits human nuclear receptor DAX1; P51843; HEK293 Gal4-DAX1 luciferase reporter, luminescence; inhibition, % at 6.75 µM; hit rate 0.99% among 340,000; AID 504766;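 active = inhibition above the mean over all tested compounds plus 3 SD, cut at about 4.2% in these data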;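 also: inhibition shows as a rise in luminescence from relieved DAX1 repression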
Target sequence (P51843 207-470 limits assumed): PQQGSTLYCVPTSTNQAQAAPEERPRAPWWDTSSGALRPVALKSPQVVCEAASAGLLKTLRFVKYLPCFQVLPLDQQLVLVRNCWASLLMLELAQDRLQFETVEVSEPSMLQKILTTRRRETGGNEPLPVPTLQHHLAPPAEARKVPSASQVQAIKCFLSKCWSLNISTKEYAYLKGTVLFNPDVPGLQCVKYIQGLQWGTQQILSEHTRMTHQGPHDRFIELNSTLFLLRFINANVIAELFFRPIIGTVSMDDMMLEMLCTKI
hcDAF12 agonist = H. contortus DAF-12 activation, primary screen; HEK293 hcDAF-12 lit1-tk-luc reporter, luminescence; 0% DMSO, 100% Δ7-dafachronic acid; activation, % at 6.8 µM; hit rate 1.4% among 370,000; AID 652067;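 active = activation above the mean of all tested compounds plus 3 SD, cut at about 5.5% in these data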
Hits are given with their value; . = inactive; / = no result given. Only some compounds are listed: those with a hit (about 4.5% of all), similar ones and a draw of the others.

SMILES | GAA850 FXN act | DAX1 inh-1 | hgDAF-12 ag | ssDAF-12 act | DAX1 inh-2 | hcDAF12 agonist
O=C(Nc1ccc(NC(=O)c2ccccc2F)cc1)c1cccs1 | . | 4.2 | . | . | . | .
Cc1cc2nc(-c3ccc(F)cc3)c(Cc3ccccc3)n2c(C)c1Br | / | . | . | . | / | .
CCCc1nc2ccc(C(=O)OC)cn2c1Cc1ccccc1 | / | . | . | 1.0 | / | .
CC1=C(C(=O)N2CCOCC2)C(c2c(F)cccc2F)NC(=O)N1 (stereo not drawn) | . | . | . | . | . | .
COC(=O)[C@]12C[C@H](CC(=O)N3CCN(C(=O)C4CC4)CC3)C(=O)N(Cc3cccc4ccccc34)C1=C[C@H](C(C)(C)C)O[C@@H]2C | / | . | . | . | / | .
Cc1cc(/C=C2/NC(=O)N(Cc3ccccc3F)C2=O)c(C)n1-c1ccccn1 | . | . | . | 1.3 | . | .
NC(Cc1ccc(Cl)cc1)c1csc(Nc2ccc(S(N)(=O)=O)cc2)n1 (stereo not drawn) | . | 4.3 | . | . | / | .
O=C1CSC(=S)N1c1cccc(F)c1 | . | . | . | . | . | .
COc1ccc(/C(C)=N/NC(=O)CN(c2ccc(OC)cc2)S(=O)(=O)c2ccccc2)cc1 | . | . | . | . | 4.4 | .
C[C@H]1[C@@H](NCC2CCCCC2)CC[C@@]23CCCN2C(=O)CCC[C@@H]13 | / | / | . | . | / | .
Cn1cccc1C(=O)N1CCN(S(=O)(=O)c2ccc(C(C)(C)C)cc2)CC1 | / | . | . | . | / | .
Cc1cccc(-c2cc3nc4c(c(N5CCOCC5)n3n2)CCCC4)c1 | . | 4.5 | . | . | . | .
c1ccc(-c2nc3ccccc3o2)nc1 | . | . | . | . | . | .
O=C(NC1CCN(C(=O)N2CCOCC2)CC1)c1ccccc1 | . | . | . | . | . | .
O=C(Nc1ccccc1C(=O)NC1CCCC1)NC1CCCC1 | . | . | . | . | 5.8 | .
O=C(NC1CCN(Cc2ccccc2)CC1)C1CCCN(c2nnc(-n3cccc3)s2)C1 (stereo not drawn) | . | . | 11 | . | . | .
COCC(=O)Nc1ccc(S(=O)(=O)Nc2nccs2)cc1 | . | . | . | . | 4.4 | .
Cc1cc(C)n2ncc(C(=O)Nc3ccc(Cl)c(Cl)c3)c2n1 | . | . | . | . | . | .
COc1ccc(C(=O)N(C)C(C)c2nccs2)cc1OC1CCN(C(C)=O)CC1 (stereo not drawn) | . | . | . | . | . | .
Brc1ccc(-c2noc(CCc3ccccc3)n2)o1 | . | . | . | . | . | 6.1
Cc1cc(Cl)c2oc(C(=O)N(C)Cc3ccon3)c(C)c2c1 | . | . | 13 | . | . | .
O=c1[nH]c(COc2ccccc2)nc2ccccc12 | . | . | . | . | . | .
Cc1ccc(NC2SC(=O)N(CC(=O)O)C2=O)cc1 (stereo not drawn) | . | . | . | 1.2 | . | .
NC(=O)c1ccccc1NC(=O)CN1CCOCC1 | . | . | . | . | 4.3 | .
O=C(/C=C/c1ccccc1)Nc1cccc(C(=O)O)c1 | . | 4.4 | 13 | . | . | .
SMILES | GAA850 FXN act | DAX1 inh-1 | hgDAF-12 ag | ssDAF-12 act | DAX1 inh-2 | hcDAF12 agonist
COC[C@H]1CCCN1c1cccc2c1S(=O)(=O)N(C1CC1)CC[C@@H](C)O2 | / | . | . | . | / | .
O=C(CCc1nnc(CCCc2ccccc2)o1)NCCCC1CCCC1 | . | . | 11.1 | . | . | .
O=C(NCc1ccco1)c1cnc2sccn2c1=O | . | . | . | . | . | .
O=C(NCc1ccco1)c1ccccc1-c1ccccc1 | . | . | . | . | . | .
O=P(c1ccccc1)(c1ccccc1)c1cc(S(=O)(=O)O)ccc1O | . | . | . | . | . | .
O=C(OCc1cn(Cc2ccc(F)c(F)c2)nn1)N1CCOCC1 | / | . | . | . | / | .
CCc1ccccc1NC(=O)C1CCN(C(=O)c2cccs2)CC1 | . | . | . | . | 4.4 | .
